Bioassay records from PubChem.
This is a sample that favours compounds with a hit; in the whole collection about 5.8% have one here.
12-LOX inh: inhibitors of human 12S-lipoxygenase ALOX12; P18054; Potency, µM (highest dose often 108 µM), for inactives: top-dose activity change, negative = inhibition, hits mostly inhibitors; 1.1% of 580,000 active; purified 12hLO, xylenol orange hydroperoxide absorbance; also: % is scaled to controls: 0 for no effect and ±100 for the full control effect
Target sequence (P18054 whole entry, looked up): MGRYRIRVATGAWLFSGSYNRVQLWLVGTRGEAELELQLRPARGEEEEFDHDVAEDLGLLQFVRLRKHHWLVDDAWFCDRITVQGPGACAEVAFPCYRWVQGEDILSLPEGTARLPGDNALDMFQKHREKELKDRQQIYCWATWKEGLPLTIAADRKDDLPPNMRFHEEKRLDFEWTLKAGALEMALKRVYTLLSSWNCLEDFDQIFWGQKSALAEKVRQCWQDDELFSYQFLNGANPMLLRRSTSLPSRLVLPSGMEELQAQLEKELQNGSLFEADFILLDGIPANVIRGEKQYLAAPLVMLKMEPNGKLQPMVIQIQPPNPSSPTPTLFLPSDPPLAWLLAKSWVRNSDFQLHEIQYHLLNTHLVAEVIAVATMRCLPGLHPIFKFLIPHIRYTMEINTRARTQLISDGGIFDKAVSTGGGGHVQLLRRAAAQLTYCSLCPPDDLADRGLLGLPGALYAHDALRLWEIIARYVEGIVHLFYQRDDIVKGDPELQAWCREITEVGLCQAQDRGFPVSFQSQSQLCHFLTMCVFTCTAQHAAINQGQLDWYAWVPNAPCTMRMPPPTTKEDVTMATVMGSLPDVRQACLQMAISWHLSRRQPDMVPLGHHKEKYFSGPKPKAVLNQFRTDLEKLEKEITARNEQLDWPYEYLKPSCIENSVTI
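Purified human 12hLO (150 nM final) in 25 mM Hepes, 0.01% Triton X-100, pH 7.0 was preincubated 15 min at room temperature with compound. Then 40 uM arachidonic acid was added, 30 min. Hydroperoxide was read by Fe-XO absorbance ratio 573/405 nm.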
KB-3-1 tox: kills parental KB-3-1 adenocarcinoma cells; KB-3-1 viability, CellTiter-Glo ATP luminescence, 72 h; Potency, µM (series often up to 46.1 µM), most hits filed as cytotoxic; 1.4% of 400,000 active; AID 1347075; also: % is scaled to controls: 0 for no effect and ±100 for the full control effect; nearly all actives have a fitted effect of over 60% in size
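Screening of KB-3-1 cells (DMEM, 10% FBS, phenol-red free) ran from lowest to highest compound concentration; after 72 h at 37 °C viability was read luminescently and curves fitted.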
MCF10A rerep: DNA re-replication induction in MCF 10a cells; 2.9% of 350,000 active; MCF 10A DNA re-replication, Hoechst nuclear intensity, 48 h; Potency, µM (titrated, usually from 46.1 µM), inactives show at the top dose activity, positive = re-replication, most hits filed as activators; also: % of control where 0% means no effect; nearly all actives have a fitted effect of over 50% in size
KB-V1 cytotox: kills drug-selected multidrug resistant KB-V1 cells; 3.4% of 400,000 active; Potency, µM (series often up to 46.1 µM), actives largely listed as cytotoxic; AID 1347076; KB-V1 MDR cells viability, CellTiter-Glo, 72 h; also: % is scaled to controls: 0 for no effect and ±100 for the full control effect; nearly all actives have a fitted effect of over 60% in size
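qHTS viability screen in drug-selected KB-V1 MDR cells: 72 h compound treatment at 37 degrees C, ATP luminescence end point.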
PINK1 expr mod: changes PINK1 expression | PINK1 immunofluorescence, high-content cytometry, 24 h | Potency, µM (doses to about 76.6 µM), for the others: at the highest dose activation (PINK1 increase), usual class: activators | 0.2% of 410,000 active; active = well fitted activation curve with a large enough effect; inconclusive = small, poorly fitted or top-dose-only effect; cell line not stated here; also: % of control where 0% means no effect; nearly all actives have a fitted effect of over 65% in size
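Stable cell line treated 24 h with compounds at 5 concentrations (CCCP controls), then fixed and immunostained for PINK1 plus nuclear and cell stains; PINK1 immunofluorescence quantified by laser-scanning microplate cytometry.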
SW480 rerep: DNA re-replication induction in SW480 cells; SW480 DNA re-replication, Hoechst DNA content imaging, 48 h; Potency, µM (titrated, usually from 46.1 µM), for inactives: at the top dose re-replication activation, usual class: activators; 1.8% of 340,000 active; also: % of control where 0% means no effect; nearly all actives have a fitted effect of over 55% in size
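250 cells/well; 23 nL cpd via pin tool; 48 hr, 37 C, 5% CO2; Hoechst 40 min; imager read of total nuclear intensity, ex 405/em 500-530 nm.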
Active calls of the source: *; [ ] = remark or other dose. Unless noted, calls follow the shape of the dose curve; as a rule, active = well fitted curve in the direction sought with a large enough effect; inconclusive = small, poorly fitted or top-dose-only effect, or another doubt; inactive = no such curve, though single readings can be large; an effect the other way counts as inactive or inconclusive. Potency is read from the fitted curve at half-maximal effect.

`Cc1nc2ccccc2c2oc(C(=O)NCc3ccccn3)cc12` gave 12-LOX inh 23.4%, KB-3-1 tox inactive, MCF10A rerep 14.2%, KB-V1 cytotox 2.59µM*, PINK1 expr mod 3.0%[38.3 µM] and SW480 rerep -4.2%.
`O=C(C1=C(c2ccccc2)S(=O)(=O)CCO1)N(Cc1ccccc1F)c1ccccn1` gave 12-LOX inh -22.8%.
For C/C(=N\O)c1ccc(OCCOc2ccc(/C(C)=N/O)cc2)cc1 the results were 12-LOX inh 12.6%.
`CCC(C)N(C(=O)c1csnn1)C(C(=O)NCc1ccc(F)cc1)c1ccco1` (stereo unspecified) gave 12-LOX inh 0.0%, KB-3-1 tox inactive, MCF10A rerep 5.1%, KB-V1 cytotox 16.4µM*, PINK1 expr mod 55.5%[38.3 µM] and SW480 rerep -5.3%.
For CC(SCc1ccccc1)C(=O)N/N=C/c1ccc2c(c1)OCO2 (stereo unspecified) the results were 12-LOX inh 24.3%, KB-3-1 tox inactive, MCF10A rerep 7.0%, KB-V1 cytotox inactive, PINK1 expr mod -0.4% and SW480 rerep -4.2%.
Screening CCCCCNC1=CC(=O)CC(c2ccccc2)C1 (stereo unspecified) returned 12-LOX inh 26.8%, KB-3-1 tox inconclusive, MCF10A rerep inconclusive, KB-V1 cytotox 14.6µM*, PINK1 expr mod 10.7% and SW480 rerep inconclusive.
`CN(c1cccc(NC(=O)CN(c2cccc(Cl)c2)S(=O)(=O)c2ccc(Cl)cc2)c1)S(C)(=O)=O` gave 12-LOX inh inconclusive, KB-3-1 tox inconclusive, MCF10A rerep 17.2%, KB-V1 cytotox 18.4µM* and PINK1 expr mod -0.4%.
`CC(=O)OCC1=C(C(=O)O)N2C(=O)C(NC(=O)c3ccc(COc4ccc(Cl)cc4)o3)C2SC1` (stereo unspecified) gave 12-LOX inh 39.8µM*, KB-3-1 tox inactive, MCF10A rerep 23.4%, KB-V1 cytotox inactive, PINK1 expr mod -1.6% and SW480 rerep -0.1%.
For Cc1c(C(=O)COC(=O)CCCNS(=O)(=O)c2cccs2)oc2ccccc12 the results were 12-LOX inh -0.6%.
`O=C(CSc1nnc(Cn2nnc(-c3ccccc3)n2)n1-c1ccccc1)Nc1ccccc1` gave 12-LOX inh 2.2%, KB-3-1 tox inactive, MCF10A rerep 20.4%, KB-V1 cytotox 14.6µM*, PINK1 expr mod 21.0% and SW480 rerep 0.4%.
CN1CCN(C(=O)c2cc3c(c(-c4cccc(Br)c4)n2)[C@H](CCO)N(S(=O)C(C)(C)C)C3)CC1 (stereo partly specified) was read as 12-LOX inh 1.8%, KB-3-1 tox inactive, KB-V1 cytotox inactive and PINK1 expr mod 2.6%.
`CCn1nc(C(=O)N2CCN(S(=O)(=O)c3ccc(C(C)(C)C)cc3)CC2)c2ccccc2c1=O` gave 12-LOX inh 28.4%.
O=C1C=C(Nc2ccccc2)c2ccccc2C1=O was read as 12-LOX inh -21.7%, KB-3-1 tox 5.8µM*, MCF10A rerep 5.8µM*, KB-V1 cytotox inconclusive, PINK1 expr mod -4.2% and SW480 rerep 2.59µM*.
`C/C(=N\NC(N)=S)c1ccc(Cl)s1` gave 12-LOX inh inconclusive, KB-3-1 tox 16.4µM*, MCF10A rerep inconclusive, KB-V1 cytotox 6.51µM*, PINK1 expr mod -0.9% and SW480 rerep inconclusive.
Screening CCn1c2ccccc2c2cc(NC(=O)c3ccc(C)c([N+](=O)[O-])c3)ccc21 returned 12-LOX inh -10.7%, KB-3-1 tox inconclusive, MCF10A rerep -1.0%, KB-V1 cytotox inactive, PINK1 expr mod 2.7% and SW480 rerep -2.9%.
COc1ccc(-c2cc(C(F)(F)F)nc(N3CCN(C)CC3)n2)cc1OC was read as 12-LOX inh -8.4%, KB-3-1 tox inconclusive, MCF10A rerep 20.0%, KB-V1 cytotox 16.4µM*, PINK1 expr mod -1.0% and SW480 rerep 12.4%.
For O=C(Nc1nc(-c2cc(Cl)sc2Cl)cs1)c1cccs1 the results were 12-LOX inh -17.5%, KB-3-1 tox inconclusive, MCF10A rerep 8.2µM*, KB-V1 cytotox inconclusive, PINK1 expr mod inconclusive and SW480 rerep 17.8%.
CC(=O)NC1(C)CCCN(Cc2ccc(Oc3ccccc3)cc2)C1 (stereo unspecified) was read as 12-LOX inh 5.2%[176 µM].
Screening Cc1ccc(-c2nc3ccccc3n2CCNC(=O)Nc2cccc(F)c2)cc1 returned 12-LOX inh -0.2%.
For O=C1Nc2ccccc2CCC1n1nc(-c2ccccc2F)ccc1=O (stereo unspecified) the results were 12-LOX inh 1.0%.
For CCCCN(C(=O)/C=C/c1ccc(OC)cc1)C1CCS(=O)(=O)C1 (stereo unspecified) the results were 12-LOX inh 18.4%, KB-3-1 tox inactive, MCF10A rerep -1.5%, KB-V1 cytotox inconclusive, PINK1 expr mod 0.6% and SW480 rerep 2.4%.
Screening Cc1[nH]nc2c1-c1nc3ccccc3nc1C(C)(C)C2 returned 12-LOX inh -0.3%, KB-3-1 tox inconclusive, MCF10A rerep inconclusive, KB-V1 cytotox 18.4µM*, PINK1 expr mod -4.4% and SW480 rerep inconclusive.
Cc1sc2ncnc(SCc3ccco3)c2c1C was read as 12-LOX inh -3.4%, KB-3-1 tox inactive, MCF10A rerep 14.6µM*, KB-V1 cytotox inactive, PINK1 expr mod 2.2% and SW480 rerep -3.5%.
`O=S(=O)(Nc1cccc2ccccc12)N1CCCC1` gave 12-LOX inh 14.5%, KB-3-1 tox inactive, MCF10A rerep 8.2µM*, KB-V1 cytotox inconclusive, PINK1 expr mod 4.2%[38.3 µM] and SW480 rerep 4.8%.
`CN1CCc2nc3ccccc3c(C(=O)OCC(=O)N(CCC#N)c3ccccc3)c2C1` gave 12-LOX inh -12.6%, KB-3-1 tox inactive, MCF10A rerep 2.7%, KB-V1 cytotox inconclusive, PINK1 expr mod -0.2% and SW480 rerep -0.6%.
`COc1cc(OC)c(C(=O)OCC(=O)NC2CCCC2)cc1OC` gave 12-LOX inh 9.6%, KB-3-1 tox inactive, MCF10A rerep -0.5%, KB-V1 cytotox inactive, PINK1 expr mod 3.2% and SW480 rerep -5.1%.
Screening COc1cccc(-c2cc3nc(-c4ccccc4)cc(N4CCN(C(=O)c5ccoc5)CC4)n3n2)c1 returned 12-LOX inh -13.1%, KB-3-1 tox inconclusive, KB-V1 cytotox inconclusive and PINK1 expr mod 0.6%.
Screening O=S(=O)(c1c(Cl)cccc1Cl)N1CCCC1c1nnc2ccccn12 (stereo unspecified) returned 12-LOX inh -19.4%.
Cn1nccc1NC(=O)CSCC(=O)O was read as 12-LOX inh 0.0%, KB-3-1 tox inactive, MCF10A rerep 8.2µM*, KB-V1 cytotox inactive, PINK1 expr mod -0.7% and SW480 rerep -54.4%.
c1ccc2c(c1)oc1c(NCC3CCCO3)ncnc12 (stereo unspecified) was read as 12-LOX inh inconclusive, KB-3-1 tox inactive, MCF10A rerep -1.4%, KB-V1 cytotox 16.4µM*, PINK1 expr mod -2.6% and SW480 rerep -5.2%.
